Several values for one entry are separate records, joined by “and”; a condition that tells them apart may be missing. Equal entries are not always repeated. Inconclusive results are not listed. Some compounds were tested as several samples or in several runs, with calls that do not always agree. For some of these results: Potency and affinity values are given separately. Activity calls are given as the source filed them.
Legend:
[1] = qHTS Assay for Identifying Gametocytocidal Compounds (AID 743244; active means well fitted curve in the direction sought with a large enough effect; an effect the other way counts as inactive or inconclusive; further: potency means the concentration at half of the fitted maximal effect;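 on max response: on the % scale 0 is the no-effect control and ±100 the full control effect; actives lower the fluorescent signal which means gametocytes are killed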); conditions: P. falciparum 3D7 stage III-V gametocytes, alamarBlue, 72 h; max response: stronger effect = lower value
Outline: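 Stage III–V gametocytes of P. falciparum 3D7 were seeded at 20,000 cells/well onto pre-dispensed compounds. After 72 h, 37 °C, 5% CO2, alamarBlue was added for another 24 h.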

[2] = Ebola virus entry assay, blue channel fluorescence
[3] = Ebola virus entry assay, green fluorescence channel
[4] = Ebola virus entry assay, blue channel fluorescence; remark: listed apart in the source
[5] = Ebola virus entry reporter assay, green channel fluorescence
[6] = Ebola virus entry cell assay, ratio channel
[7] = Ebola virus entry assay, ratio channel readout
[8] = qHTS profiling of the MIPE4 collection as inhibitors of Plasmodium falciparum (HB3) proliferation (AID 743347; call rule not given here;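 further: plate controls were DMSO vehicle wells for no effect and artemisinin wells for full effect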); conditions: P. falciparum HB3 in erythrocytes, SYBR Green DNA, 72 h; at 28.5 µM (top of the series) unless noted
Outline: (§1)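 Parasite DNA was quantified by SYBR Green I fluorescence (ex 485, em 535 nm) after overnight lysis in saponin/Triton buffer at room temperature. Cultures at 0.3% parasitemia and 2.5% hematocrit were first exposed to compound for 72 h at 37 C; signals were normalised to artemisinin (0.29 uM) and vehicle wells.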

[9] = qHTS assay for cell viability of HEK293 cells (AID 743288; active means well fitted curve in the direction sought with a large enough effect; an effect the other way counts as inactive or inconclusive; further: on the % scale 0 is the no-effect control and ±100 the full control effect; nearly all actives have a fitted effect of over 50% in size); conditions: ATP luminescence (CellTiter-Glo), 18 h, stronger effect = lower value
Outline: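 After 18 h compound exposure at 37 C, parental HEK293 cells (2,000/well) are lysed with CellTiter-Glo and luminescence is read following 30 min at room temperature.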

[10] = Ebola virus entry assay, blue channel fluorescence; remark: listed apart in the source
[11] = Ebola virus entry assay, ratio channel
[12] = Ebola virus entry assay, green channel fluorescence
[13] = Ebola virus entry assay, reporter ratio channel; AC50: Channel type: primary unless noted; outcome: Channel type: primary unless noted
[14] = Ebola virus entry assay, blue channel (ratio component)
[15] = qHTS profiling of the MIPE4 collection as inhibitors of Plasmodium falciparum (3D7) proliferation (AID 743344; call rule not given here;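 further: scaled between DMSO vehicle wells and 0.29 µM artemisinin as full inhibition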); conditions: P. falciparum 3D7 in erythrocytes, SYBR Green DNA fluorescence, 72 h; at 28.5 µM (top of the series) unless noted
Outline: as §1

[16] = qHTS profiling of the MIPE4 collection as inhibitors of Plasmodium falciparum (DD2) proliferation (AID 743345; call rule not given here); conditions: P. falciparum Dd2 in erythrocytes, SYBR Green DNA, 72 h; at 28.5 µM (top of the series) unless noted
Outline: as §1

CCCCCN(C)CCC(O)(P(=O)(O)O)P(=O)(O)O
inactive: max response [1] 17.4% and 7.96% | outcome [2] | outcome [3] | outcome [4] | outcome [5] | outcome [6]

CO[C@@H]1[C@@H](O[C@@H]2O[C@H](C)[C@@H](O[C@H]3C[C@@](C)(O)[C@@H](O)[C@H](C)O3)[C@H](N(C)C)[C@H]2O)[C@@H](CC=O)C[C@@H](C)[C@@H](O[C@@H]2CC[C@H](N(C)C)[C@@H](C)O2)/C=C/C=C/C[C@@H](C)OC(=O)C[C@H]1O
inactive: outcome [2] | outcome [3] | outcome [7]
active: AC50 [6] 11.2 µM

Cc1onc(-c2ccccc2)c1C(=O)N[C@@H]1C(=O)N2[C@@H](C(=O)O)C(C)(C)S[C@@H]12
82.7%: growth, % of control [8]
inactive: outcome [2] | outcome [3] | outcome [4] | outcome [6]

CCCC(C)(COC(N)=O)COC(N)=O
inactive: max response [1] -2.61% | max response [9] 2.5% and 7.62% | outcome [3] | outcome [7] | outcome [4] | outcome [6]

O=C1CN=C(c2ccccc2)c2cc([N+](=O)[O-])ccc2N1
inactive: max response [1] 13.6% | outcome [3] | outcome [7] | outcome [10] | outcome [11] | outcome [12] | outcome [4] | outcome [13] | outcome [14] | outcome [5] | outcome [6]

C[C@](O)(CS(=O)(=O)c1ccc(F)cc1)C(=O)Nc1ccc(C#N)c(C(F)(F)F)c1
27.8%: growth, % of control [8]
inactive: outcome [2] | outcome [3] | outcome [7] | outcome [6]
22%: parasite growth, % of DMSO control [15]
93.2%: parasite growth remaining, % of DMSO control (lower = more inhibition) [16]

Nc1nc(/C(=C/CC(=O)O)C(=O)N[C@@H]2C(=O)N3C(C(=O)O)=CCS[C@H]23)cs1
inactive: outcome [3] | outcome [7] | outcome [4] | outcome [5] | outcome [6]

NC[C@H]1O[C@H](O[C@H]2[C@H](O)[C@@H](O[C@H]3O[C@H](CO)[C@@H](O)[C@H](N)[C@H]3O)[C@H](N)C[C@@H]2N)[C@H](O)[C@@H](O)[C@@H]1O
inactive: outcome [3] | outcome [4] | outcome [5] | outcome [6]

NC(=O)COCCN1CCN(C(c2ccccc2)c2ccc(Cl)cc2)CC1 (stereo not drawn)
inactive: outcome [2] | outcome [7] | outcome [12] | outcome [4] | outcome [13] | outcome [14] | outcome [5] | outcome [6]

Nc1nc2[nH]cc(CCc3ccc(C(=O)N[C@@H](CCC(=O)O)C(=O)O)cc3)c2c(=O)[nH]1
inactive: outcome [3] | outcome [7] | outcome [4] | outcome [5] | outcome [6]

COc1cccc2c1C(=O)c1c(O)c3c(c(O)c1C2=O)C[C@@](O)(C(C)=O)C[C@H]3O[C@H]1C[C@H](N)[C@H](O)[C@H](C)O1
inactive: outcome [13] inactive [Channel type: confirmation] | outcome [14]
active: AC50 [2] 6.31 µM | AC50 [7] 5.63 µM | AC50 [6] 5.62 µM

CSCC[C@H](NC(=O)[C@H](Cc1ccc(OS(=O)(=O)O)cc1)NC(=O)[C@@H](N)CC(=O)O)C(=O)NCC(=O)N[C@@H](Cc1c[nH]c2ccccc12)C(=O)N[C@@H](CCSC)C(=O)N[C@@H](CC(=O)O)C(=O)N[C@@H](Cc1ccccc1)C(N)=O
inactive: outcome [2] | outcome [3] | outcome [4] | outcome [6]

CC1(C)S[C@@H]2[C@H](NC(=O)[C@H](N)c3ccc(O)cc3)C(=O)N2[C@H]1C(=O)O
inactive: outcome [2] | outcome [3] | outcome [4] | outcome [5] | outcome [6]

COc1ccc2c(c1)C13CCCC[C@@H]1C(C2)N(C)CC3 (stereo partly drawn)
inactive: max response [1] 7.6% | outcome [2] | outcome [3] | outcome [7] | outcome [6]

CN1C[C@H](C(=O)N[C@]2(C)O[C@@]3(O)[C@@H]4CCCN4C(=O)[C@H](Cc4ccccc4)N3C2=O)C=C2c3cccc4[nH]cc(c34)C[C@H]21
active: Potency [1] 8.91 µM
inactive: max response [9] -13.1% and -12.3% | outcome [2] | outcome [3] | outcome [7] | outcome [6]

CC(C)NCC(O)c1ccc(NS(C)(=O)=O)cc1 (stereo not drawn)
inactive: outcome [2] | outcome [3] | outcome [7] | outcome [6]

COc1cc([C@@H]2c3cc4c(cc3[C@@H](O[C@@H]3O[C@@H]5CO[C@@H](C)O[C@H]5[C@H](O)[C@H]3O)[C@H]3COC(=O)[C@H]23)OCO4)cc(OC)c1O
inactive: outcome [2] | outcome [3] | outcome [4] | outcome [5] | outcome [6]

NC(=O)CC[C@@H]1NC(=O)[C@H](Cc2ccccc2)NC(=O)[C@H](Cc2ccc(O)cc2)NC(=O)[C@@H](N)CSSC[C@@H](C(=O)N2CCC[C@H]2C(=O)N[C@@H](CCCN=C(N)N)C(=O)NCC(N)=O)NC(=O)[C@H](CC(N)=O)NC1=O
inactive: outcome [2] | outcome [3] | outcome [4] | outcome [5] | outcome [6]

CCOC(=O)C1=C(COCCN)NC(C)=C(C(=O)OC)C1c1ccccc1Cl (stereo not drawn)
inactive: max response [1] -0.484% | outcome [2] | outcome [3] | outcome [7] | outcome [6]
active: Potency [1] 20 µM

CC(O)(P(=O)(O)O)P(=O)(O)O
inactive: outcome [2] | outcome [3] | outcome [10] | outcome [12] | outcome [4] | outcome [13] | outcome [14] | outcome [5] | outcome [6]

O=C1[O][Bi][O]c2ccccc21
inactive: outcome [2] | outcome [7] | outcome [4] | outcome [5] | outcome [6]

CCOC(=O)[C@H](CCc1ccccc1)N[C@@H](C)C(=O)N1[C@H](C(=O)O)C[C@H]2CCCC[C@@H]21
inactive: outcome [3] | outcome [7] | outcome [4] | outcome [5] | outcome [6]

CCCc1nc(C(C)(C)O)c(C(=O)OCc2oc(=O)oc2C)n1Cc1ccc(-c2ccccc2-c2nn[nH]n2)cc1
inactive: outcome [2] | outcome [3] | outcome [4] | outcome [5] | outcome [6]

C[C@H](CS)C(=O)N1CCC[C@H]1C(=O)O
inactive: outcome [2] | outcome [7] | outcome [10] | outcome [11] | outcome [12] | outcome [4] | outcome [13] | outcome [14] | outcome [5] | outcome [6]

N#Cc1ccc2c(c1)N(CCCN1CCC(O)CC1)c1ccccc1S2
active: AC50 [7] 22.4 µM | AC50 [6] 22.4 µM
inactive: outcome [2] | outcome [3]

CN1CCN(C(c2ccccc2)c2ccc(Cl)cc2)CC1 (stereo not drawn)
inactive: outcome [3] | outcome [7]
active: AC50 [2] 12.6 µM | AC50 [6] 10 µM
